Measurements taken from PubChem BioAssay (Tox21).
Inconclusive results are not listed. Activity calls are given as the source filed them. Unless noted, calls follow the shape of the dose curve; as a rule, active = well fitted curve in the direction sought with a large enough effect in the repeat runs; inconclusive = weak or mixed curves; inactive = no such curve, though single readings can be large; an effect the other way counts as inactive or inconclusive.

Assays:
[1] = A CellTox Green Cytotoxicity Assay to monitor cytotoxicity in HEK293 cells - 32 hour (AID 1224881); also: nearly all actives have a fitted effect of over 40% in size; also: potency is read from the fitted curve at half-maximal effect
How it was run: (§1)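 Real-time, in one plate: 600 HEK293 cells/well with dead-cell DNA dye, pinned compound after 5 h, 37 C incubation over 40 h; viable cells give no appreciable fluorescence.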

[2] = A CellTox Green Cytotoxicity Assay to monitor cytotoxicity in HepG2 cells - 0 hour (AID 1224882); also: nearly all actives have a fitted effect of over 35% in size
How it was run: (§2)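 Cytotoxicity was tracked as dead-cell DNA fluorescence in HepG2 cells treated with test compounds at 37 C; each time-point value comes from one kinetic series spanning 0, 8, 16, 24, 32 and 40 h.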

[3] = A CellTox Green Cytotoxicity Assay to monitor cytotoxicity in HEK293 cells - 8 hour (AID 1224884); also: nearly all actives have a fitted effect of over 35% in size; also: potency is read from the fitted curve at half-maximal effect
How it was run: as §1

[4] = qHTS RealTime-Glo MT Cell Viability Assay in HepG2 cells - 16 hour (AID 1224885); also: nearly all actives have a fitted effect of over 50% in size
How it was run: (§3)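 HepG2 cells were seeded at 600 cells/well together with NanoLuc luciferase and a cell-permeant prosubstrate, preincubated 5 h at 37 C/5% CO2, then pin-dosed with compounds in DMSO. Nonlytic luminescence from viable cells was read at each time point.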

[5] = qHTS RealTime-Glo MT Cell Viability Assay in HEK293 cells - 24 hour (AID 1224886); also: top concentration of the series differs between compounds; nearly all actives have a fitted effect of over 50% in size
How it was run: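 HEK293 cells were seeded at 600 cells/well together with NanoLuc luciferase and cell-permeant prosubstrate, preincubated 5 h at 37 C/5% CO2, then given compound in DMSO by pintool. Luminescence from viable-cell prosubstrate reduction was read repeatedly over 40 h.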

[6] = qHTS RealTime-Glo MT Cell Viability Assay in HEK293 cells - 8 hour (AID 1224887); also: top concentration of the series differs between compounds; nearly all actives have a fitted effect of over 50% in size
How it was run: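 Kinetic, non-lysing viability readout. Seed HEK293 (600/well) with reagent, incubate 5 h at 37 C/5% CO2, pin 23 nL compound in DMSO, incubate at 37 C, read luminescence at 0, 8, 16, 24, 32, 40 h.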

[7] = A CellTox Green Cytotoxicity Assay to monitor cytotoxicity in HEK293 cells - 16 hour (AID 1224888); also: nearly all actives have a fitted effect of over 35% in size; also: potency is read from the fitted curve at half-maximal effect
How it was run: as §1

[8] = qHTS RealTime-Glo MT Cell Viability Assay in HepG2 cells - 0 hour (AID 1224889); also: nearly all actives have a fitted effect of over 50% in size
How it was run: as §3

[9] = A CellTox Green Cytotoxicity Assay to monitor cytotoxicity in HepG2 cells - 8 hour (AID 1224890); also: nearly all actives have a fitted effect of over 45% in size; also: potency is read from the fitted curve at half-maximal effect
How it was run: as §2

[10] = qHTS assay to identify small molecule antagonists of the estrogen receptor alpha (ER-alpha) signaling pathway using the BG1 cell line in the presence of 0.1 nM 17-beta-estradiol - cell viability counter screen (AID 1259241); also: nearly all actives have a fitted effect of over 40% in size
How it was run: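 CellTiter-Fluor read (30 min, 37C) on ER-alpha/ERE-luc VM7Luc4E2 cells; 22 hr compound treatment; agonist 0.1 nM E2 final; same-well multiplex.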

[11] = qHTS assay to identify small molecule antagonists of the androgen receptor (AR) signaling pathway using the MDA cell line in the presence of 0.5 nM R1881 - cell viability counter screen (AID 1259242); also: nearly all actives have a fitted effect of over 45% in size
How it was run: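 Cells seeded at 3,000/well and allowed 5 hr at 37C, 0% CO2 before compound transfer and R1881 (0.5 nM final) addition; 16 hr later, live-cell protease fluorescence indicated cytotoxicity.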

[12] = molecular target: Androgen receptor (Homo sapiens) (UniProt P10275); assay: qHTS assay to identify small molecule antagonists of the androgen receptor (AR) signaling pathway using the MDA cell line in the presence of 0.5 nM R1881 (AID 1259243); also: nearly all actives have a fitted effect of over 50% in size
How it was run: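 Luminescence from an AR/GR-responsive MMTV-luciferase construct in MDA-kb2 breast carcinoma cells, read 30 min after ONE-Glo, following 16 hr co-treatment with compounds and 0.5 nM R1881.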

[13] = molecular target: Estrogen receptor (Homo sapiens) (UniProt P03372); assay: qHTS assay to identify small molecule antagonists of the estrogen receptor alpha (ER-alpha) signaling pathway using the BG1 cell line in the presence of 0.1 nM 17-beta-estradiol (AID 1259244); also: nearly all actives have a fitted effect of over 50% in size; also: potency is read from the fitted curve at half-maximal effect
How it was run: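 Luciferase signal from VM7Luc4E2 ERE-reporter cells, co-dosed with test compound and 0.1 nM final 17beta-estradiol for 22 h, read with ONE-Glo.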

[14] = qHTS assay to identify small molecule HDAC inhibitors (AID 1259364);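 also: wild-type HCT-116 cells with endogenous class I/II HDAC activity; top concentration of the series differs between compounds; nearly all actives have a fitted effect of over 45% in size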
How it was run: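 HCT-116 wt cells, 1,500/well, overnight attach. Compounds (DMSO) 2 h, 37 °C. HDAC-Glo I/II, 30 min RT. Luminescence.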

[15] = qHTS assay to identify small molecule HDAC inhibitors - cell viability counter screen (AID 1259365)
How it was run: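 To flag cytotoxic hits, 1,500 wild-type HCT-116 cells per well, plated the day before, receive test compounds for 2hr at 37 C before CellTiter-Glo reagent and a luminescence read.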

[16] = qHTS assay to identify small molecule agonists of the sonic hedgehog signaling (Shh) pathway - cell viability counter screen (AID 1259366); also: nearly all actives have a fitted effect of over 50% in size
How it was run: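 Fluorescence from CellTiter-Fluor reports live cells in this counter screen. NIH/3T3-derived Gli1-Luc reporter cells receive test compounds for 24hr at 37C; reagent goes in at 23hr.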

[17] = qHTS assay to identify small molecule antagonists of the sonic hedgehog signaling (Shh) pathway - cell viability counter screen (AID 1259367); also: nearly all actives have a fitted effect of over 55% in size
How it was run: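 Tox21 library chemicals were tested on a Gli1-Luc NIH/3T3 clone (2,000 cells/well) stimulated by conditioned medium; viability was quantified as fluorescence from CellTiter-Fluor reagent added at 23 hr.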

[18] = qHTS assay to identify small molecule agonists of the sonic hedgehog signaling (Shh) pathway (AID 1259368; calls by dose curve;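 also: NIH/3T3-derived 3T3Gli1-Luc cells carrying a stable Gli1-driven firefly luciferase reporter; series mostly up to about 92 µM; nearly all actives have a fitted effect of over 15% in size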)
How it was run: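 Following a 24 hr incubation with DMSO-dissolved compounds at 37 C, 5% CO2, Gli1-Luc NIH/3T3-derived cells received luciferase reagent for 30 min at room temperature prior to luminescence measurement.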

[19] = A CellTox Green Cytotoxicity Assay to monitor cytotoxicity in HepG2 cells - 32 hour (AID 1224883); also: nearly all actives have a fitted effect of over 50% in size; also: potency is read from the fitted curve at half-maximal effect
How it was run: as §2

[20] = qHTS assay to identify small molecule phospholipidosis (PLD) inducers (AID 1259344; active = well fitted curve in the direction sought with a large enough effect; an effect the other way counts as inactive or inconclusive)
How it was run: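 Image-based: LipidTOX Red pit count/intensity per well and per cell; HepG2, 24 h compound at 37 C, PFA fixation, Hoechst counterstain.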
% is scaled to controls: 0 for no effect and ±100 for the full control effect.

Sequence of Androgen receptor (Homo sapiens) (P10275 whole entry, looked up): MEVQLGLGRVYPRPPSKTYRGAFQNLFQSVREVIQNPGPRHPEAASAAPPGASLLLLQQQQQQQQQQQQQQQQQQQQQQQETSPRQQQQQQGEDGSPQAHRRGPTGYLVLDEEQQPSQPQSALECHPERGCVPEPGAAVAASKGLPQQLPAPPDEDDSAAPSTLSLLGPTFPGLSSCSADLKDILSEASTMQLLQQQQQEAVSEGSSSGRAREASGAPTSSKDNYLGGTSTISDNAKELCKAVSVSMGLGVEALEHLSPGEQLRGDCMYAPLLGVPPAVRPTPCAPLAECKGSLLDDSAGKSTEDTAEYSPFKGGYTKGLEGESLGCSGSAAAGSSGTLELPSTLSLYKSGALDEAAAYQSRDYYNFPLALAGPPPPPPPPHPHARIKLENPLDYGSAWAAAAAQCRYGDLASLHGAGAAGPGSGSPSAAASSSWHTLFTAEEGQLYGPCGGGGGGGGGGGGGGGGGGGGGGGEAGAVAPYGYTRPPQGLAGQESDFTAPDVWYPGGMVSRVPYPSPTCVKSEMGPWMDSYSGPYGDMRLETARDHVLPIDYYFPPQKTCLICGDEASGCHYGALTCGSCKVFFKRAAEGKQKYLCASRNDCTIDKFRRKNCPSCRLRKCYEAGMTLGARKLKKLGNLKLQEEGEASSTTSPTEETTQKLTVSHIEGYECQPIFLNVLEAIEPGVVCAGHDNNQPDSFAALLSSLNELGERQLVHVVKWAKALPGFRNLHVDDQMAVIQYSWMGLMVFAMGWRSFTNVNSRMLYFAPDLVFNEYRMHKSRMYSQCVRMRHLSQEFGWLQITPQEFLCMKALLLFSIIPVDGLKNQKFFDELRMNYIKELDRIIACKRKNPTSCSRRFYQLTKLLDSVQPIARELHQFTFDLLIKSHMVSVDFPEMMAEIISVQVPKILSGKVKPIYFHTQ
Sequence of Estrogen receptor (Homo sapiens) (P03372 whole entry, looked up): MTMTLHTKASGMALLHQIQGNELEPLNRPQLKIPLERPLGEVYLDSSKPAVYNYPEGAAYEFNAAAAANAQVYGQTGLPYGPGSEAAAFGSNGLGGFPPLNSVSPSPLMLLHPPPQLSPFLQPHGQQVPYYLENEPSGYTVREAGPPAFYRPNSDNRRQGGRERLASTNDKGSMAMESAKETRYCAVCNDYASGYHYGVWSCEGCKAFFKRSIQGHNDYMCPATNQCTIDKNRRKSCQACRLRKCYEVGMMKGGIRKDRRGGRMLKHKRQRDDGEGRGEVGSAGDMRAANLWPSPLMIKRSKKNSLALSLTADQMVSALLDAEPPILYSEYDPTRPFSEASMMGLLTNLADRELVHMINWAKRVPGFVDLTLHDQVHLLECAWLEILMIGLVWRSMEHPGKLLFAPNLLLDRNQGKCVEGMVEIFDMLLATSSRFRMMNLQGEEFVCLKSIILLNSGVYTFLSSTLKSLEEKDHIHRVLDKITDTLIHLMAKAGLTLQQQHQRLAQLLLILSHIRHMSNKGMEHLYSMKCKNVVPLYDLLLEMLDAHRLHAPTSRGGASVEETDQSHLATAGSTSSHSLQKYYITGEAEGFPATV

CC(C)OC(=O)C(O)(CC(=O)O)CC(=O)O
inactive: Potency [1] | Potency [2] | Potency [3] | Potency [4] | Potency [5] | Potency [6] | Potency [7] | Potency [8] | Potency [9] | Potency [10] | Potency [11] | Potency [12] | Potency [13] | Potency [14] | Potency [15] | Potency [16] | Potency [17] | Potency [18]

OC[C@H]1O[C@H](O[C@H]2O[C@H](CO)[C@@H](O)[C@H](O)[C@H]2O)[C@H](O)[C@@H](O)[C@@H]1O
inactive: Potency [1] | Potency [2] | Potency [3] | Potency [4] | Potency [5] | Potency [6] | Potency [7] | Potency [8] | Potency [9] | Potency [10] | Potency [11] | Potency [12] | Potency [14] | Potency [15] | Potency [16] | Potency [17] | Potency [18]

CC(=O)Oc1cc2c(s1)CCN(C(C(=O)C1CC1)c1ccccc1F)C2 (configuration not stated)
inactive: Potency [1] | Potency [19] | Potency [3] | Potency [4] | Potency [5] | Potency [6] | Potency [7] | Potency [8] | Potency [9] | Potency [10] | Potency [11] | Potency [13] | Potency [20] | Potency [14] | Potency [15] | Potency [16] | Potency [17] | Potency [18]

CC[N+](CC)(CC)CCOc1ccc(/C=C/c2ccccc2)cc1
inactive: Potency [2] | Potency [3] | Potency [4] | Potency [6] | Potency [7] | Potency [8] | Potency [9] | Potency [10] | Potency [20] | Potency [14] | Potency [15] | Potency [16] | Potency [17] | Potency [18]
active: Potency [1] 6.74 µM | Potency [13] 13.3 µM

CCCNCCC
inactive: Potency [1] | Potency [19] | Potency [3] | Potency [4] | Potency [5] | Potency [6] | Potency [7] | Potency [8] | Potency [9] | Potency [10] | Potency [11] | Potency [14] | Potency [15] | Potency [16] | Potency [17] | Potency [18]

O=C(/C=C/c1ccccc1)OC/C=C/c1ccccc1
inactive: Potency [1] | Potency [2] | Potency [4] | Potency [5] | Potency [7] | Potency [8] | Potency [9] | Potency [10] | Potency [11] | Potency [12] | Potency [13] | Potency [14] | Potency [15] | Potency [16] | Potency [17] | Potency [18]

CC(C)(C)c1csc(-c2cc3cc(OCc4ccccc4CC(=O)O)ccc3o2)n1
inactive: Potency [2] | Potency [3] | Potency [8] | Potency [10] | Potency [11] | Potency [13] | Potency [14] | Potency [15] | Potency [16] | Potency [17] | Potency [18]
active: Potency [1] 54.9 µM

CCc1ccc(Br)cc1
inactive: Potency [1] | Potency [19] | Potency [3] | Potency [4] | Potency [5] | Potency [6] | Potency [7] | Potency [8] | Potency [9] | Potency [10] | Potency [11] | Potency [13] | Potency [14] | Potency [15] | Potency [16] | Potency [17] | Potency [18]

Cc1cc(C(C)(C)C)cc(C)c1CC1=NCCN1
inactive: Potency [1] | Potency [19] | Potency [3] | Potency [4] | Potency [5] | Potency [6] | Potency [7] | Potency [8] | Potency [9] | Potency [10] | Potency [11] | Potency [13] | Potency [20] | Potency [14] | Potency [15] | Potency [16] | Potency [17] | Potency [18]

CC(C)(C)CC(C)(C)c1ccc(Nc2ccc(C(C)(C)CC(C)(C)C)cc2)cc1
inactive: cytotoxicity increase [1] 0.962% [at 6.97 µM] | cytotoxicity increase [19] 0.939% [at 6.97 µM] | cytotoxicity increase [3] 0.178% [at 6.97 µM] | activity change, negative = cytotoxic [4] 0.171% [at 6.97 µM] | activity change, negative = cytotoxicity [5] 3.98% [at 6.97 µM] | activity change, negative = cytotoxicity [6] -20.4% [at 6.97 µM] | activity change [7] 5.08% [at 6.97 µM, active compounds read high] | activity change, negative = cytotoxicity [8] 1.23% [at 6.97 µM] | cytotoxicity increase [9] 1.07% [at 6.97 µM] | activity change, negative = cytotoxicity [10] 4% [at 8.39 µM] | viability change, negative = cytotoxic [11] 0.0791% [at 8.39 µM] | activity change, negative = inhibition [13] -17.9% [at 8.39 µM] | activity change, negative = inhibition [14] -1.65% [at 8.39 µM] | activity change, negative = cytotoxicity [15] 2.64% [at 8.39 µM] | viability change, negative = cytotoxic [16] 3.57% [at 8.39 µM] | viability change, negative = cytotoxic [17] -1.41% [at 8.39 µM] | activity change [18] -0.648% [at 8.39 µM, active compounds read high]

O=C1CCCCCCCCCCCCCCCO1
active: Potency [1] 24.5 µM | Potency [19] 43.6 µM | Potency [3] 43.6 µM | Potency [7] 24.5 µM | Potency [9] 43.6 µM
inactive: Potency [4] | Potency [5] | Potency [6] | Potency [8] | Potency [10] | Potency [11] | Potency [13] | Potency [14] | Potency [15] | Potency [16] | Potency [17] | Potency [18]

COC(=O)C1=C(C)NC(C)=C(C(=O)OCCN2CCN(C(c3ccccc3)c3ccccc3)CC2)C1c1cccc([N+](=O)[O-])c1 (configuration not stated)
inactive: Potency [1] | Potency [2] | Potency [3] | Potency [7] | Potency [8] | Potency [9] | Potency [10] | Potency [11] | Potency [20] | Potency [14] | Potency [15] | Potency [18]

c1ccc(C(O[C@@H]2CCCN(CCc3ccc4c(c3)OCO4)C2)c2ccccc2)cc1
inactive: Potency [1] | Potency [2] | Potency [3] | Potency [4] | Potency [7] | Potency [8] | Potency [9] | Potency [10] | Potency [11] | Potency [14] | Potency [15] | Potency [17] | Potency [18]
